Data on 93 compounds can be found in PubChem BioAssay AID1918 (Vanderbilt High Throughput Screening Facility, 2009).

Screen size: about 130,000 compounds; about 2,500 (1.9%) were called active. For the sample, actives were picked, then their nearest neighbours and some compounds at random. Unmarked numbers belong to inactive results.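 Rule for the calls: active = signal ratio slope over the read window, or its plate-corrected B-score, at least 3 SD from the plate mean, either direction; inactive = the rest.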

The test deals with ATP-sensitive inward rectifier potassium channel 1 (Homo sapiens) (UniProt P48048). Put plainly: Kir1.1 channel activity modulation, library screen – cell-based, thallium flux, MLSMR library, primary screen (AID 1918).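 Note: B-score of the F/F0 ratio slope over 7 to 12 s after thallium.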 Particulars: Tet-inducible ROMK, thallium flux fluorescence; at 10 µM; actives lie on both sides.
Sequence of ATP-sensitive inward rectifier potassium channel 1 (Homo sapiens) (P48048 whole entry, looked up): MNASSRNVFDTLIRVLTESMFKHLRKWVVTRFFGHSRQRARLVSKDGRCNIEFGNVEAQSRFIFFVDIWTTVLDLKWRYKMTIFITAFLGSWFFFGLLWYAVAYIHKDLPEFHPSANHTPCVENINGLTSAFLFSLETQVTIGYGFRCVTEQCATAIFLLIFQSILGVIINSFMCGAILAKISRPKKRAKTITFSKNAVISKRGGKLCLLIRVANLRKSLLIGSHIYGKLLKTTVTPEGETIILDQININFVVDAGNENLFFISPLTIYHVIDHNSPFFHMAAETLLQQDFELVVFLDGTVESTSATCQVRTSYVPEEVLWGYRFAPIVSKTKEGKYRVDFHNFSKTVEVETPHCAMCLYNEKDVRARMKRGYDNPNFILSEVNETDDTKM
For `Cc1ccc(OCC(=O)NNC(=S)NCc2ccccc2)cc1`, the B-score is 0.804.
For the compound `COc1ccccc1CC(NC(C)=O)C(=O)NC1CCN(C(=O)Nc2ccccc2Cl)CC1` (stereo not drawn), the B-score is -0.0342.
Consider `O=C(Nc1ccccc1Cl)/C(Cl)=C(\Cl)S(=O)c1ccccc1` (stereo not drawn), for which the B-score was -4.2 (active).
As for `Cc1ccc(N2C(=O)SC(N(CC(=O)O)c3ccc(C)cc3)C2=O)cc1` (stereo not drawn), the B-score is 0.244.
On to `Fc1ccccc1Cn1cnc(NC(=S)NCCc2ccccc2)n1`, for which the B-score was 0.722.
`O=S(=O)(NCc1ccco1)c1cnc(Cl)c(Cl)c1`: the B-score is 0.266.
For the compound `COc1ccccc1/C=C/CN1CCC(CO)(Cc2ccccc2)CC1`, the B-score was -2.4 (active).
`O=C(NNC(=O)C1C2CCC(C2)C1C(=O)O)c1ccc(Cl)cc1` (stereo not drawn): the B-score is -0.0201.
Turning to `COc1ccc(N2CCN(C(=O)C3CCN(S(=O)(=O)c4ccc(C)cc4)CC3)CC2)cc1`, the B-score was 0.00237.
In the case of `O=C(NCc1nnc(SCC(=O)N2CCC(Cc3ccccc3)CC2)o1)c1ccco1`, the B-score was -0.765.
With `CN(C)/C=C/C(=O)c1cnc2sccn2c1=O` the figure was -0.835; with `CSc1cc(C)[nH]c(=O)n1`, 0.14; with `COc1ccc(CC(NC(C)=O)C(=O)NC2CCN(C(=O)c3ccc(OC)c(OC)c3)CC2)cc1OC` (stereo not drawn), -0.592.
As to `CCC(c1nnnn1C1CCCC1)N(Cc1cccs1)Cc1cc2cccc(C)c2[nH]c1=O` (stereo not drawn), the B-score was -3.89 (active).
Take `CCOc1cc(NC(=S)NCCCN(C)C)c(OCC)cc1NC(=O)C1CC1`: the B-score was 0.491.
As for `CCOC(=O)Cc1csc(SCC(=O)NC(C)C23CC4CC(CC(C4)C2)C3)n1` (stereo not drawn), the B-score is -3.3 (active).
Take `COC(=O)C[n+]1cccc2ccccc21`: the B-score is -4.33 (active).
`Cc1cc(NC(=O)OC(C)C)ccc1-c1ccc(NC(=O)OC(C)C)cc1C`: the B-score is 0.938.
With `COc1cccc(NC(=O)CC2C(=O)NCCN2C(=S)Nc2ccc(F)cc2)c1` (stereo not drawn) the figure was -0.0401.
As for `CCCN(CCC)CC(O)COc1ccccc1C(=O)Nc1ccccc1` (stereo not drawn), the B-score was -3.37 (active).
With `CCC(=O)Nc1ccc(Nc2nc(Cl)nc(Nc3ccc(NC(=O)CC)cc3)n2)cc1`, the B-score was 0.00778.
Turning to `c1ccc(-n2nnnc2-c2cccnc2)cc1`, the B-score is 0.982.
With `COc1ccc(CCNC(=O)COC(=O)/C=C/c2cccs2)cc1OC`, the B-score is -0.931.
In the case of `O=C(Nc1ccccc1-c1ccccc1)c1cccs1`, the B-score is -3.72 (active).
Consider `CCOC(=O)C1=C(C)N=c2s/c(=C\C(=O)OC)c(=O)n2C1c1ccc(OC)cc1` (stereo not drawn), for which the B-score is -6.39 (active).
With `COc1ccccc1N1CCN(C(=O)c2ccc(Cl)c(S(=O)(=O)N3CCCC3)c2)CC1` the figure was -0.388.
On to `Cc1cc(-c2csc(N)n2)c(C)n1Cc1ccccc1`, for which the B-score was -1.12.
For the compound `C=C(C)C1CC=C(C)/C(=N/NC(=O)CCCNc2cccc(C)c2)C1` (stereo not drawn), the B-score is 1.1.
Take `FC(F)(F)c1cccc(Cc2noc(CN3CCC(N4CCCCC4)CC3)n2)c1`: the B-score was -0.1.
The result for `Cc1nn(C)c(Oc2ccccc2)c1[N+](=O)[O-]` reads 0.573; that for `COc1cccc(-c2ccc(SCC(=O)N3CCN(c4ccccc4)CC3)nn2)c1`, 0.576.
As for `COc1ccc([N+](=O)[O-])cc1N(CC(O)CN(CC(C)C)CC(C)C)S(=O)(=O)c1ccc(C)cc1` (stereo not drawn), the B-score is -3.76 (active).
As to `CS(=O)(=O)c1ccc(Cl)c(NC(=O)Nc2ccccc2)c1`, the B-score was -8.31 (active).
Take `CC(=O)Nc1ccc(OCCC[n+]2cccc(C(=O)[O-])c2)cc1`: the B-score was 0.158.
With `CCOC(=O)NC(=O)/C(C#N)=C\c1ccccc1` the figure was -1.48; with `Cc1cc(/C=N/NC(N)=O)c(C)n1C1CCCCC1`, 3.24 (active).
The result for `S=C(NCc1ccc2c(c1)OCO2)NCc1ccco1` reads -0.541.
The result for `CCC(C(=O)Nc1ccc(C(C)C)cc1)c1ccccc1` (stereo not drawn) reads -0.192; that for `CN(/C(=N/S(=O)(=O)c1cccs1)c1ccccc1)c1ccc(O)cc1`, 0.111; that for `COc1ccc(-c2onc(C)c2-c2ccc3c(c2)OCCO3)c(O)c1`, -0.0517.
With `C/C(=N\Nc1nc(N2CCOCC2)nc(N2CCOCC2)n1)c1ccc([N+](=O)[O-])cc1`, the B-score was 0.473.
Take `COc1ccc(Br)cc1/C=N/NC(=O)c1cccc(S(=O)(=O)N2CCOCC2)c1`: the B-score is -0.0649.
On to `Cc1ccc(NC(=O)CN2CCC(C(N)=O)CC2)cc1[N+](=O)[O-]`, for which the B-score was -0.771.
For `CCCOc1ccccc1C(=O)NCCCC(=O)O`, the B-score is 0.945.
Consider `O=C(CN1C(=O)NC2(CCCCCC2)C1=O)NC1CC1`, for which the B-score was -0.159.
Regarding `Cc1[nH]n(-c2ccc(Cl)cc2)c(=O)c1/C=N/n1c(C)nc2ccccc2c1=O`, the B-score was -0.843.
With `O=C1/C(=C\c2ccccc2Cl)SC(=S)N1CCC(=O)N1CCCc2ccccc21`, the B-score was -0.502.
Turning to `CN1/C(=C\C(=O)c2cccnc2Cl)C(C)(C)c2ccccc21`, the B-score was 0.168.
On to `O=c1c(-c2ccc3c(c2)OCCO3)c(C(F)(F)F)oc2cc(O)cc(O)c12`, for which the B-score was -5.2 (active).
Regarding `COc1ccc(C(=O)N2CC3(C)CC2CC(C)(C)C3)cc1OC` (stereo not drawn), the B-score is 0.464.
Take `COC(=O)Cn1cc(C(=O)c2cccs2)c2ccccc21`: the B-score is 0.201.
For the compound `Fc1cccc(CSc2nnc3ccc(-c4ccncc4)nn23)c1`, the B-score is 1.92.
The result for `CC(=O)n1c(C=Nc2ccccc2)c(O)c2ccccc21` reads -1.73; that for `NC1=NC(=O)C(Cc2cccc(Cl)c2)S1` (stereo not drawn), -2.18.
The result for `CC1CCCN(S(=O)(=O)c2ccc(N(C(=O)c3cnccn3)C(C(=O)NC3CCCCC3)c3cccs3)cc2)C1` (stereo not drawn) reads -3.38 (active); that for `O=C1[C@@H]2C(c3cccnc3)=NO[C@@H]2C(=O)N1c1ccc(Cl)cc1Cl`, 0.0407.
In the case of `COc1ccccc1NC(=O)C[n+]1ccccc1`, the B-score was -0.558.
For `CCOc1cc(C(=O)N2CCc3cc(OC)c(OC)cc3C2)ccc1OC(F)F`, the B-score is 4.09 (active).
The result for `Cc1ccc(N(C(=O)C(F)(F)F)C(C(=O)NC2CCCCC2)c2ccncc2)cc1C` (stereo not drawn) reads -0.0116.
In the case of `Cn1c(CC(=O)Nc2ccccc2)nnc1SCC(=O)c1ccccc1`, the B-score is 0.607.
For the compound `CNC(=O)C(=O)N/N=C/c1ccccn1`, the B-score was 1.14.
For `O=C(O)c1ccccc1C(=O)Nc1ccccc1[N+](=O)[O-]`, the B-score is -0.117.
The result for `O=C1C(=O)N(c2ccccc2)c2ccccc21` reads 3.08 (active); that for `COc1cccc2c(N/N=C/c3ccco3)cc(C)nc12`, -0.776.
As for `Nn1c(SCC(=O)Nc2nccs2)nncc1=O`, the B-score is 1.33.
Take `O=C(Nc1ccccc1F)c1ccccc1-c1ccc(C(F)(F)F)cc1`: the B-score was 0.0696.
For the compound `CN(C)S(=O)(=O)c1ccc(NC(=O)N2CCOCC2)cc1`, the B-score is -0.469.
For `NC(=O)C1CCN(C(=O)COc2cccc3cccnc23)CC1`, the B-score is 0.124.
`CC(C)(C)CC(C)(C)NCC(O)COCCOc1ccc(Br)cc1` (stereo not drawn): the B-score is -3.09 (active).
Take `C=CCNC(=O)COC(=O)CNC(=O)c1cc(Cl)cc([N+](=O)[O-])c1`: the B-score is 0.319.
Turning to `O=C(Nc1cccc(Cl)c1N1CCOCC1)c1ccc2c(c1)OCCO2`, the B-score is -0.937.
As for `Cc1ccc2nc(COc3ccc(N(C)S(=O)(=O)c4ccccc4)cc3)cc(=O)n2c1`, the B-score is 0.648.
Turning to `CCC(C)(C)NC(=O)C(c1ccccn1)N(C(=O)c1csnn1)c1ccccc1` (stereo not drawn), the B-score is 0.633.
`O=C1Nc2ccc(Br)cc2/C1=N/N=C/C1=C(N2CCOCC2)C(=C\c2ccccc2)/CC1`: the B-score was 1.2.
As for `COc1ccc2[nH]c(=O)c(CN(Cc3nnnn3CCc3ccccc3)CC3CCCO3)cc2c1` (stereo not drawn), the B-score was -1.17.
Turning to `Cc1c(NC(=O)Nc2ccccc2)cccc1[N+](=O)[O-]`, the B-score is 1.03.
With `CSc1ccc(CNCCN2CCOCC2)cc1`, the B-score is -0.131.
Take `Cc1cc(C)n(CC(=O)Nc2ccc([N+](=O)[O-])cc2)n1`: the B-score is 0.748.
The result for `O=C(N/C(=C\c1ccc(F)cc1)C(=O)N1CCCCCC1)c1ccccc1` reads 0.658; that for `Cc1ccc(CNC(=O)CC2Sc3ccccc3NC2=O)cc1` (stereo not drawn), 1.17 (active).
The result for `COc1ccccc1Cn1c(C)nnc1-c1cnn(C)c1N` reads 0.26; that for `O=C(CN1CCN(S(=O)(=O)/C=C/c2ccccc2)CC1)Nc1ccc(N2CCOCC2)cc1`, 1.12; that for `[O-][n+]1c2c(nn1-c1ccc(Cl)c(Cl)c1)-c1nonc1CC2`, -0.675.
With `Cc1cccc2cc(CN(Cc3ccc4c(c3)OCO4)Cc3nnnn3C3CCCC3)c(=O)[nH]c12`, the B-score was 0.0136.
In the case of `COCCNC(=O)/C(C#N)=C/c1nc(N(C)C)n(-c2ccc(F)cc2)c1Cl`, the B-score was -0.0358.
In the case of `CCOC(=O)C1CCCN(C(=O)COc2ccc(N(C)S(=O)(=O)c3ccc(C)cc3)cc2)C1` (stereo not drawn), the B-score was 0.882.
For the compound `CSc1ccccc1NC(=O)CN(C)CC(=O)Nc1ccc(Cl)cc1[N+](=O)[O-]`, the B-score is -1.12.
Turning to `c1ccc2c(c1)CSc1sccc1C2=C1CCNCC1`, the B-score was -2.98 (active).
Regarding `CCC1(C)Cc2c(sc3[nH]c(=S)n(Cc4ccccc4)c(=O)c23)CO1` (stereo not drawn), the B-score is 5.27 (active).
Consider `O=c1c2cc3c(=O)n(CC4CCCO4)c(=O)c3cc2c(=O)n1CC1CCCO1` (stereo not drawn), for which the B-score is 1.28.
As for `O=S(=O)(c1ccc2c(c1)OCCO2)N1CCc2ccccc21`, the B-score is 0.399.
As for `CC(C)C(=O)Nc1oc(-c2ccccc2)cc1C#N`, the B-score is -0.0567.
For the compound `CCCCCOC(=O)c1ccc(N2C(=O)C3C4C=CC(C4)C3C2=O)cc1` (stereo not drawn), the B-score is -0.208.
